Results published in PubChem BioAssay AID2314 (National Center for Advancing Translational Sciences (NCATS), 2010).
Among all 300,000 compounds or so, about 37,000 (12%) were called active. Cut-off read from the data, not from the text of the source: active = max response mostly above about 13% (no sharp cut-off); inactive = mostly below about 14%. The list comes from a sample in which actives are over-represented; it also holds similar structures and randomly drawn compounds.

Assay: Cycloheximide Counterscreen for Small Molecule Inhibitors of Shiga Toxin; note: read at 38.3 µM for the half of the compounds with a filed dose; 0% is about no effect
Settings: cell reporter, cycloheximide protein synthesis inhibition counterscreen; hits give high values

Row | SMILES | max response
1 | OCC1(Cc2ccccc2C(F)(F)F)CCN(Cc2ccncc2)CC1 | 0.237% (inactive)
2 | COc1ccc(CC(=O)N/N=C(\C)c2ccccn2)cc1 | -3.12% (inactive)
3 | NS(=O)(=O)c1ccc(CNC(=O)c2cccc(Oc3ccccc3)c2)cc1 | 1.56% (inactive)
4 | CN(C)c1ccc(NC(=O)CN2C3CCCC2CC(NC(=O)c2ccccc2)C3)cc1 (centres undefined) | -6.36% (inactive)
5 | Cc1cc(C(=O)NCCc2ccc(Cl)cc2)c(C)o1 | 49.4% (active)
6 | O=C(CSc1nc2ccccc2o1)N1c2ccccc2Sc2ccc(Cl)cc21 | -1.63% (inactive)
7 | O=C(CSc1nc2ccccc2o1)N/N=C/c1ccccc1C(=O)O | 13.7% (active)
8 | COc1cccc(NC(=O)Cc2ccc(C)cc2)c1 | 27.5% (active)
9 | O=C(NNS(=O)(=O)c1ccccc1C(F)(F)F)c1cc2ncc(C(F)(F)F)cc2s1 | -2.52% (inactive)
10 | Cc1cc(NS(=O)(=O)c2ccc(NC(=S)NC(=O)c3ccc(F)cc3Cl)cc2)no1 | -1.71% (inactive)
11 | O=C(Nc1ccccc1C(F)(F)F)c1cc(-c2ccc(O)cc2)on1 | 37.9% (active)
12 | CC(=O)Nc1ccc(S(=O)(=O)Nc2cc(C)cn(Cc3ccc(C)cc3)c2=O)cc1 | 10.7% (inactive)
13 | Cc1cc2c(c(=O)n1C)C(C(C)C)C(C#N)=C(N)O2 (centres undefined) | -2.6% (inactive)
14 | CCCc1nc2ccccc2c(C(=O)OCC(=O)c2ccc3c(c2)NC(=O)CO3)c1CC | -2.81% (inactive)
15 | Cc1cccc(Nc2nc3c(S(=O)(=O)c4ccccc4)nnn3c3ccccc23)c1C | -2.93% (inactive)
16 | COC(=O)c1cn(C(=O)c2ccc(Cl)cc2)c2ccccc12 | 10.5% (inactive)
17 | COc1ccc(-n2nnnc2SCc2nc(N)nc(N3CCOCC3)n2)cc1 | -3.81% (inactive)
18 | CSc1ccc(C(=O)C2CCCN(C(=O)c3ccc(C)nc3)C2)cc1 (centres undefined) | -0.923% (inactive)
19 | COc1ccc(N2CC(C(=O)N[C@@H](C)C(=O)N3CCCCC3)CC2=O)cc1 (some centres undefined) | -0.721% (inactive)
20 | OC(c1nnc(-c2ccccc2)o1)c1cccs1 (centres undefined) | 76.9% (active)
21 | O=C(O)c1ccc(/C=N/NC(=O)c2ccc(Br)cc2)cc1 | -2.33% (inactive)
22 | CC12CN(NC(=O)c3ccc(Cl)cc3)C3(C#N)CC1CCC23C (centres undefined) | -3.78% (inactive)
23 | Cn1c(=O)c2c(nc(N/N=C/c3cccs3)n2Cc2ccc(Br)cc2)n(C)c1=O | 10.1% (inactive)
24 | CCOC(=O)c1c(Cc2ccc(Cl)cc2)c[nH]c1C | 26.8% (active)

Row | SMILES | max response
25 | C(=N\n1cnnc1)/c1cccnc1 | 0.339% (inactive)
26 | COc1ccccc1OCc1nc2ccccc2s1 | 27.4% (active)
27 | CCOc1ccccc1NC(=O)CCS(=O)(=O)c1cccc2nsnc12 | -6.23% (inactive)
28 | CCCCCC(=O)Nc1ccc(C(=O)N/N=C/c2ccc([N+](=O)[O-])cc2)cc1 | -2.53% (inactive)
29 | CC(=O)c1c(C)[nH]c(C(=O)COC(=O)c2cccc(S(=O)(=O)N(C)c3ccccc3)c2)c1C | 6.94% (inactive)
30 | CN1CN(C)c2ccc([N+](=O)[O-])c3cccc1c23 | -0.807% (inactive)
31 | COC(=O)c1cc(N2CCNCC2)nc2ccccc12 | -0.723% (inactive)
32 | Cc1cccc(CCNC(=O)Cn2ncc3c([nH]c4ccc(C)cc43)c2=O)c1 | -2.84% (inactive)
33 | O=C(O)c1ccc(N/N=C/c2cn(-c3ccccc3)nc2-c2cccs2)cc1 | 14.7% (inactive)
34 | O=C(c1cccc(Cl)c1)N1CCN(Cc2ccccc2)CC1 | 1.6% (inactive)
35 | O=C(Nc1cccc(NC(=O)c2ccco2)c1)c1cnccn1 | 6.96% (inactive)
36 | Cc1ccc(C(=O)N/C(=C/c2cccnc2)C(=O)O)cc1 | -0.563% (inactive)
37 | Cc1cccc(NC(=S)N2CCCC(c3nc4ccccc4[nH]3)C2)c1 (centres undefined) | 2.24% (inactive)
38 | COc1ccc(S(=O)(=O)NC(C)C(=O)NCc2ccncc2)cc1Cl (centres undefined) | -5.01% (inactive)
39 | COc1ccc(CCNS(=O)(=O)c2cc3c(cc2C)NC(=O)CO3)cc1OC | -0.971% (inactive)
40 | O=C(O)c1ccc(S(=O)(=O)N2CCC(Cc3ccccc3)CC2)cc1 | -8.01% (inactive)
41 | CCn1cc(CCC(=O)NCc2ccc(F)cc2)c2ccccc21 | 5.51% (inactive)
42 | COc1ccc(C(=O)CCC(=O)Nc2ccc(Cl)cc2)cc1 | 0.287% (inactive)
43 | Clc1cccc(Cl)c1Cn1nnc(-c2cccs2)n1 | 1.15% (inactive)
44 | COC(=O)c1ccccc1NC(=O)CSc1nc2c(c(=O)[nH]1)CCC2 | -0.834% (inactive)
45 | Cc1cccc(C(=O)Nc2ccc(C(=O)/C=C/c3cccs3)cc2)c1 | 76% (active)
46 | CCN(Cc1ccncc1)C(=O)CCc1ccccc1 | -2.09% (inactive)
47 | CC(C)(C)NC(=O)CSc1nnc(NC(=O)CCc2ccccc2)s1 | -0.182% (inactive)
48 | CCCCCN(C(=O)CCC(=O)OCC(=O)NCc1ccc(OC)cc1)c1c(N)n(CCCC)c(=O)[nH]c1=O | -0.685% (inactive)

Row | SMILES | max response
49 | CCS(=O)(=O)C1=NSC2=NC(=O)/C(=C\c3ccc(OS(=O)(=O)c4ccccc4)cc3)C(=N)N21 | 23.1% (active)
50 | CC(C)(C)c1csc(NC2=NS(=O)(=O)c3ccccc32)n1 | 26.2% (active)
51 | CC1CCCCC1NC(=O)CSc1nnc(-c2ccncc2)n1CCCN(C)C (centres undefined) | -2.68% (inactive)
52 | COc1ccc(-c2nc3c(s2)CCc2onc(-c4ccc(OC)cc4)c2-3)cc1 | -2.4% (inactive)
53 | CC(C)C[C@H](NC(=O)C1CC(=O)N(c2ccc3c(c2)OCCO3)C1)C(=O)NC1CCCC1 (some centres undefined) | 6.36% (inactive)
54 | COc1ccccc1CCNS(=O)(=O)c1cc2c3c(c1)C(C)C(=O)N3CCC2 (centres undefined) | 4.12% (inactive)
55 | CCCCC(CC)CNC(=O)C(=O)C1C(=O)Nc2ccccc21 (centres undefined) | 15.4% (inactive)
56 | O=C(c1noc2c1CCCC2)N1CCc2ccccc2C1 | 40.9% (active)
57 | COc1cc(OC)c(C(=O)NCc2ccc3c(c2)OCO3)cc1OC | -1.06% (inactive)
58 | COc1ccc(-c2noc(CSc3ccc(C)cc3)n2)cc1 | 10.3% (inactive)
59 | S=C(Nc1ccc(Br)cc1Cl)N1CCC2(CC1)OCCO2 | 20.3% (active)
60 | COc1ccc(N(CC(=O)NCCSCc2cccc(Cl)c2)S(C)(=O)=O)cc1 | 10.3% (inactive)
61 | Cc1nc2nc(C)c(NS(=O)(=O)c3ccc(C(C)(C)C)cc3)c(=O)n2[nH]1 | 1.21% (inactive)
62 | Cc1nc(NC(=O)c2cccc(Cl)c2)sc1-c1csc(Nc2cccc(Cl)c2)n1 | -1.16% (inactive)
63 | O=C(/C=C/c1ccc(Cl)c([N+](=O)[O-])c1)c1ccc(O)cc1 | 11.3% (inactive)
64 | CCC(=O)Nc1cccc(NC(=O)CSc2nnnn2C2CCCC2)c1 | 3.23% (inactive)
65 | COc1ccc(CNC(=O)C2CCN(S(=O)(=O)c3ccc(SC)cc3)CC2)cc1 | 10.4% (inactive)
66 | Cc1cc2nc(-c3ccc(NC(=O)c4cccnc4)cc3)oc2cc1C | 32.1% (active)
67 | O=[N+]([O-])c1ccccc1SNc1ccccn1 | 0.9% (inactive)
68 | S=C(c1ccc(-c2ccccc2)o1)N1CCCCC1 | 38.1% (active)
69 | O=C(c1cccc(F)c1)N1CCN(c2ccc([N+](=O)[O-])c3cccnc23)CC1 | -5.99% (inactive)
70 | CC(C)(C)N(Cc1ccccc1)C(=O)COC(=O)CCc1c[nH]c2ccccc12 | -0.22% (inactive)
71 | Cc1cc(C(=O)N/N=C\C(Br)=C\c2ccccc2)c(C)o1 | 32.4% (active)
72 | CC(C)(C)OC(=O)N1CCC(C(=O)NNC(=O)c2ccc(Cl)cc2Cl)CC1 | 1.42% (inactive)

Row | SMILES | max response
73 | Cc1c(C)c(C)c(S(=O)(=O)N2CCC3(CC2)OCCO3)c(C)c1C | -1.61% (inactive)
74 | CC(C)C[C@H]1CN=C(Nc2ccccc2)N1CC1CCCCC1 | -4.32% (inactive)
75 | COc1ccc(C(=O)COC(=O)c2nn(C)c(=O)c3ccccc23)c(OC)c1 | 4.36% (inactive)
76 | O=C(CC1C(=O)NCCN1Cc1ccc(-c2ccccc2)cc1)NCC1CCOCC1 (centres undefined) | -0.46% (inactive)
77 | COC(=O)c1cccc(N(C(=O)c2ccco2)C(C(=O)NC2CCCC2)c2ccco2)c1 (centres undefined) | -1.82% (inactive)
78 | Cc1cc2cc3c(N)[nH]nc3nc2cc1C | 20.7% (active)
79 | Cc1cccc(N=Nc2c(O)[nH]c3ccc(F)cc23)c1 | 49% (active)
80 | COc1ccc(-c2nnc3n2CCCCC3)cc1 | -0.714% (inactive)
81 | Cc1cc(Nc2ccccc2)n(CCC#N)n1 | -3.59% (inactive)
82 | COc1ccc(CCn2c(NN=C3CCCC3)nc3c2c(=O)[nH]c(=O)n3C)cc1 | 0.589% (inactive)
83 | COc1cc(/C=C/C(=O)OCC(=O)Nc2cccc(Oc3ccccc3)c2)ccc1O | 10.4% (inactive)
84 | Cc1ccc2c(c1)N(CC(=O)NCCc1ccc(Cl)cc1)C(=O)c1cccnc1O2 | -1.47% (inactive)
85 | Cn1c(NC(=O)c2ccc3c(c2)OCO3)cc(=O)n(C)c1=O | -4.72% (inactive)
86 | CC(C)[C@@H]1COC(c2cccc(C3=N[C@H](C(C)C)CO3)c2)=N1 | 33.7% (active)
87 | COc1ccc(N(C)C(=O)C2CCN(S(=O)(=O)c3cccc4nsnc34)CC2)cc1 | -1.67% (inactive)
88 | COc1ccc(NC(=O)c2ccc(C#CC(C)(C)O)cc2)cc1 | 29.4% (active)
89 | O=C(Cn1c(=O)n(CC2CS2)c2ccccc21)N1CCCCC1 (centres undefined) | 0.367% (inactive)
90 | CCC(C)[C@H]1COCCS(=O)(=O)N1Cc1ccc(C)cc1 (some centres undefined) | 1.06% (inactive)
91 | Cc1ccc(C(=O)NCCNS(=O)(=O)c2ccccc2)cc1 | -4.96% (inactive)
92 | CS(=O)(=O)N1CCc2cc(C(=O)Nc3ccccc3Br)ccc21 | 30.9% (active)
93 | O=C(Nc1cccnc1)c1cccc(S(=O)(=O)N2CCCC2)c1 | 3.36% (inactive)
94 | Cc1ccc(CNC(=O)CCC(=O)N2CC(C)Sc3ccccc32)cc1 (centres undefined) | -1.08% (inactive)
